Assay results: PubChem BioAssay (NCATS)
Records with an inconclusive call do not appear. Activity calls are given as the source filed them. The call rests on the fitted dose curve; in most records, active means well fitted inhibition curve with a large enough effect; inconclusive means small, poorly fitted or top-dose-only effect; inactive means no such curve, though single readings can be large or run the other way.

Experiments:
[1] = qHTS Screen of the MIPE 4.0 Collection Against Ewings Sarcoma (TC71) (AID 1259253); further: nearly all actives have a fitted effect of over 40% in size
How it was run: (§1)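 Dose series incubated 48 h with cells in RPMI plus 5% FBS, glutamine and penicillin/streptomycin; cell viability then quantified via CellTiter-Glo.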

[2] = qHTS Screen of the MIPE 4.0 Collection Against Ewings Sarcoma (EW8) (AID 1259255); further: nearly all actives have a fitted effect of over 35% in size
How it was run: as §1

[3] = qHTS Screen of the MIPE 4.0 Collection Against Ewings Sarcoma (TC32) (AID 1259256); further: nearly all actives have a fitted effect of over 45% in size
How it was run: as §1
Potency means the concentration at half of the fitted maximal effect.

SMILES: C#C[C@]1(O)CC[C@H]2[C@H]3CCc4cc(OC)ccc4[C@H]3CC[C@@]21C
- Potency [1]: 29.6 µM (active)

SMILES: COc1c(C)c2c(c(O)c1CC=C(C)CCC(=O)O)C(=O)OC2
- Potency [1]: 2.35 µM (active)
- Potency [2]: 1.48 µM (active)

SMILES: COc1cc([C@@H]2c3cc4c(cc3[C@@H](O[C@@H]3O[C@@H]5CO[C@@H](C)O[C@@H]5[C@H](O)[C@@H]3O)[C@H]3COC(=O)[C@H]23)OCO4)cc(OC)c1O
- Potency [1]: 0.59 µM (active)
- Potency [2]: 0.148 µM (active)

SMILES: CC(C)(OCc1nn(Cc2ccccc2)c2ccccc12)C(=O)O
- Potency [1]: 7.43 µM (active)
- Potency [2]: inactive

SMILES: COc1cc2ncn(-c3cc(OCc4ccccc4S(C)(=O)=O)c(C#N)s3)c2cc1OC
- Potency [1]: 3.32 µM (active)
- Potency [2]: inactive

SMILES: NC[C@H]1O[C@H](O[C@@H]2[C@@H](O)[C@@H](O[C@H]3O[C@H](CO)[C@@H](O)[C@H](N)[C@@H]3O)[C@H](N)C[C@@H]2N)[C@H](O)[C@@H](O)[C@H]1O
- Potency [1]: inactive
- Potency [2]: inactive

SMILES: COc1cc(F)c(C(C)C)cc1-c1ccc(C(F)(F)F)cc1CN1C(=O)O[C@H](c2cc(C(F)(F)F)cc(C(F)(F)F)c2)[C@@H]1C
- Potency [1]: 16.6 µM (active)
- Potency [2]: inactive

SMILES: CNC1[C@H](O)C(O[C@@H]2C(O)C(O[C@H]3O[C@H]([C@@H](C)NC)CC[C@H]3N)[C@@H](N)C[C@H]2N)OC[C@]1(C)O (some centres undefined)
- Potency [1]: inactive
- Potency [2]: inactive

SMILES: COc1cc(CNC(=O)CCCCC=CC(C)C)ccc1O
- Potency [1]: 16.6 µM (active)
- Potency [2]: 6.62 µM (active)

SMILES: Nc1ccn([C@@H]2O[C@H](CO)[C@@H](O)[C@H]2O)c(=O)n1
- Potency [1]: 0.0332 µM (active)
- Potency [2]: 0.0935 µM (active)

SMILES: O=C(O)C1=NC(C(=O)O)CC(C=CN2c3cc(O)c(OC4OC(CO)C(O)C(O)C4O)cc3CC2C(=O)O)=C1 (centres undefined)
- Potency [1]: inactive

SMILES: CC[C@H]1OC(=O)[C@H](C)[C@@H](O[C@H]2C[C@@](C)(OC)[C@@H](O)[C@H](C)O2)[C@H](C)[C@@H](O[C@@H]2O[C@H](C)C[C@H](N(C)C)[C@H]2O)[C@](C)(O)C[C@H](C)C(=NOCOCCOC)[C@H](C)[C@@H](O)[C@]1(C)O
- Potency [1]: inactive
- Potency [2]: inactive

SMILES: CC(C)c1c(C(=O)Nc2ccccc2)c(-c2ccccc2)c(-c2ccc(F)cc2)n1CC[C@H](O)C[C@@H](O)CC(=O)O
- Potency [1]: 14.8 µM (active)
- Potency [2]: 23.5 µM (active)

SMILES: OC[C@H]1O[C@@H](O[C@H]2[C@@H](O)[C@@](O)(CO)O[C@@H]2CO)[C@H](O)[C@@H](O)[C@@H]1O
- Potency [1]: inactive
- Potency [2]: inactive

SMILES: C=C1c2cccc(O)c2C(O)=C2C(=O)[C@@]3(O)C(O)=C(C(N)=O)C(=O)[C@@H](N(C)C)[C@@H]3[C@@H](O)[C@H]12
- Potency [1]: 20.9 µM (active)
- Potency [2]: 23.5 µM (active)

SMILES: CC(C)c1onc(-c2c(Cl)cccc2Cl)c1COc1ccc(C=Cc2cccc(C(=O)O)c2)c(Cl)c1
- Potency [1]: 18.7 µM (active)
- Potency [2]: inactive

SMILES: CC[C@@H]([C@H](C)O)n1ncn(-c2ccc(N3CCN(c4ccc(OCC5CO[C@@](Cn6cncn6)(c6ccc(F)cc6F)C5)cc4)CC3)cc2)c1=O (some centres undefined)
- Potency [1]: inactive
- Potency [2]: inactive

SMILES: CC1(C)[C@H]2CC[C@]3(C)[C@@H](C(=O)C=C4[C@@H]5C[C@@](C)(C(=O)O)CC[C@]5(C)CC[C@]43C)[C@@]2(C)CC[C@@H]1O
- Potency [1]: inactive
- Potency [2]: inactive

SMILES: COc1cc(Cl)cn2c(-c3cccc(NC4CNC4)n3)cnc12
- Potency [1]: 23.5 µM (active)
- Potency [2]: inactive

SMILES: Cc1ccc(C2=Nc3ccc(Cl)cc3OC2)cc1
- Potency [1]: 4.69 µM (active)
- Potency [2]: 16.6 µM (active)

SMILES: COc1ccc(-c2nc3ccc(C4=NNC(=O)CC4C)cc3[nH]2)cc1 (centres undefined)
- Potency [1]: inactive
- Potency [2]: inactive

SMILES: C[C@@H]1CCO[C@H]2Cn3cc(C(=O)NCc4ccc(F)cc4F)c(=O)c(O)c3C(=O)N12
- Potency [1]: 13.2 µM (active)
- Potency [2]: 20.9 µM (active)

SMILES: CCC(=C(CC)c1ccc(O)cc1)c1ccc(O)cc1
- Potency [1]: 26.4 µM (active)

SMILES: CN[C@@H]1CN(c2ccc3c(=O)c(C(=O)O)cn(-c4nccs4)c3n2)C[C@@H]1OC
- Potency [1]: 0.645 µM (active)
- Potency [2]: 0.323 µM (active)

SMILES: N#CC1(c2cccc(C(=O)Nc3cc(Oc4ccc5nc(NC(=O)C6CC6)sc5n4)ccc3F)c2Cl)CC1
- Potency [1]: 16.6 µM (active)

SMILES: CO[C@H]1O[C@@H]2O[C@@]3(C)CC[C@@H]4[C@@H](C)CC[C@@H]([C@H]1C)[C@@]24OO3
- Potency [1]: 4.69 µM (active)
- Potency [2]: 5.9 µM (active)

SMILES: Nc1ncnc2c1ncn2[C@@H]1O[C@H](CO)[C@@H](O)[C@@H]1O
- Potency [1]: 6.62 µM (active)
- Potency [2]: 5.26 µM (active)

SMILES: O=c1[nH]nc(OCCCc2ccc(Cl)cc2)c(NCc2cccnc2)c1Br
- Potency [1]: 16.6 µM (active)
- Potency [2]: 13.2 µM (active)

SMILES: CC(C)C[C@@H](N)[C@H](O)C(=O)N[C@H](C(=O)N[C@H](C(=O)N[C@@H](CC(=O)O)C(=O)O)C(C)C)C(C)C
- Potency [1]: 18.7 µM (active)
- Potency [2]: inactive

SMILES: CN[C@@H](C)[C@H]1[C@H](O)C[C@@]2(C)[C@@H]3CC[C@H]4C(C)(C)[C@@H](NC)CC[C@@]45C[C@@]35CC[C@]12C
- Potency [1]: inactive
- Potency [2]: inactive

SMILES: Cc1ccc2c(=O)c3cccc(CC(=O)O)c3oc2c1C
- Potency [1]: 18.7 µM (active)

SMILES: C[C@H]1[C@H](O)O[C@@H]2O[C@@]3(C)CC[C@@H]4[C@H](C)CC[C@@H]1[C@@]24OO3
- Potency [1]: 1.48 µM (active)
- Potency [2]: 1.66 µM (active)

SMILES: CCC(C)SSc1ncc[nH]1 (centres undefined)
- Potency [1]: 26.4 µM (active)
- Potency [2]: 11.8 µM (active)

SMILES: CN(C)c1ccc(-c2nc3ncc(Cl)c(N4CCN(CC(=O)Nc5nccs5)CC4)c3[nH]2)cc1
- Potency [1]: 18.7 µM (active)

SMILES: OC1CCC(Nc2ncc3nc(Nc4c(F)cc(F)cc4F)n([C@@H]4CCOC4)c3n2)CC1 (some centres undefined)
- Potency [1]: 10.5 µM (active)
- Potency [2]: 9.35 µM (active)

SMILES: CC(NCCc1ccc(O)cc1)C(O)c1ccc(O)cc1 (centres undefined)
- Potency [1]: inactive
- Potency [2]: inactive

SMILES: CC(C)CN(C[C@H](O)[C@H](Cc1ccccc1)NC(=O)O[C@H]1CCOC1)S(=O)(=O)c1ccc(N)cc1
- Potency [1]: 18.7 µM (active)
- Potency [2]: 18.7 µM (active)

SMILES: CN1CCc2c(n(Cc3ccc(C(=O)NO)cc3)c3ccccc23)C1
- Potency [1]: 18.7 µM (active)
- Potency [2]: 16.6 µM (active)

SMILES: CCCCC(C=O)NC(=O)C(CC(C)C)NC(=O)OCc1ccccc1 (centres undefined)
- Potency [1]: inactive
- Potency [2]: 11.8 µM (active)
- Potency [3]: inactive

SMILES: COc1cc2nc(-c3cc(F)ccc3O)nc(N[C@@H]3CNC[C@@H]3C(C)(C)O)c2cc1OC
- Potency [1]: 20.9 µM (active)
- Potency [2]: 23.5 µM (active)

SMILES: CC(=O)OCC(=O)[C@@]12OC(C)(C)O[C@H]1C[C@H]1[C@@H]3C[C@H](F)C4=CC(=O)C=C[C@]4(C)[C@@]3(F)[C@@H](O)C[C@@]12C
- Potency [1]: inactive
- Potency [2]: inactive
- Potency [3]: inactive

SMILES: Oc1cc(O)cc(C=Cc2ccc(O)c(O)c2)c1
- Potency [1]: 18.7 µM (active)
- Potency [2]: 18.7 µM (active)

SMILES: O=c1cc(-c2ccc(O)c(O)c2)oc2cc(O)cc(O)c12
- Potency [1]: inactive
- Potency [2]: inactive
- Potency [3]: inactive

SMILES: Cc1cc(NC(=O)Nc2ccc(N(C)C)cc2)c2cc(F)cc(F)c2n1
- Potency [1]: inactive
- Potency [2]: 26.4 µM (active)

SMILES: Cc1ccccc1C(=O)c1ccc(Nc2ccc(Br)cc2N)cc1Cl
- Potency [1]: 16.6 µM (active)
- Potency [2]: 23.5 µM (active)

SMILES: O=C1CCCC(=O)C1C(=O)c1ccc(C(F)(F)F)cc1[N+](=O)[O-]
- Potency [1]: 23.5 µM (active)
- Potency [2]: inactive

SMILES: O=c1[nH]c(=O)n([C@H]2C[C@@H](O)[C@@H](CO)O2)cc1I
- Potency [1]: 5.9 µM (active)
- Potency [2]: 5.26 µM (active)

SMILES: O=C(C=Cc1ccc(O)cc1)c1ccc(O)cc1O
- Potency [1]: 14.8 µM (active)
- Potency [2]: 20.9 µM (active)
- Potency [3]: 16.6 µM (active)

SMILES: Cc1[nH]c(C=C2C(=O)Nc3ccc(S(=O)(=O)N(C)c4cccc(Cl)c4)cc32)c(C)c1C(=O)N1CCN(C)CC1
- Potency [1]: 26.4 µM (active)
- Potency [2]: 26.4 µM (active)

SMILES: Cc1cccc2c1CC[C@H](CN1CCC(c3c(Cl)cccc3Cl)CC1)C[C@@H]2O
- Potency [1]: 5.9 µM (active)
- Potency [2]: 14.8 µM (active)

SMILES: CN1N=C(N)c2cn([C@@H]3O[C@H](COP(=O)(O)O)[C@@H](O)[C@@H]3O)c3ncnc1c23
- Potency [1]: 7.43 µM (active)
- Potency [2]: 13.2 µM (active)
- Potency [3]: 2.64 µM (active)

SMILES: COc1nccc(-c2c(-c3ccc(F)cc3)ncn2C2CCNCC2)n1
- Potency [1]: 5.9 µM (active)
- Potency [2]: 9.35 µM (active)

SMILES: C[C@@H]1O[C@@H](O[C@H]2CC[C@@]3(C)[C@H](CC[C@@H]4[C@H]3C[C@@H](O)[C@]3(C)[C@@H](C5=CC(=O)OC5)CC[C@]43O)C2)C[C@H](O)[C@@H]1O[C@H]1C[C@H](O)[C@H](O[C@H]2C[C@H](O)[C@@H](O)[C@@H](C)O2)[C@H](C)O1 (stereo in doubt)
- Potency [1]: 0.241 µM (active)
- Potency [2]: 0.215 µM (active)
- Potency [3]: 0.241 µM (active)

SMILES: CCN1CCC(n2cc(CNc3cc(Cl)c4ncc(C#N)c(Nc5ccc(F)c(Cl)c5)c4c3)nn2)CC1
- Potency [1]: 18.7 µM (active)
- Potency [2]: 20.9 µM (active)
- Potency [3]: 18.7 µM (active)

SMILES: CCNC(=O)CCCC=CC[C@@H]1[C@H](C=CC(O)CCc2ccccc2)[C@@H](O)C[C@@H]1O (some centres undefined)
- Potency [1]: inactive
- Potency [2]: 23.5 µM (active)
- Potency [3]: inactive

SMILES: NCc1c[nH]c(=S)n1[C@H]1CCc2c(F)cc(F)cc2C1
- Potency [1]: 20.9 µM (active)
- Potency [2]: 23.5 µM (active)
- Potency [3]: 23.5 µM (active)

SMILES: Cc1ccccc1-n1c(Cn2nc(-c3cccc(O)c3)c3c(N)ncnc32)nc2cccc(C)c2c1=O
- Potency [1]: 9.35 µM (active)
- Potency [2]: 16.6 µM (active)

SMILES: CN(C(Cc1ccc(OS(=O)(=O)c2cccc3cnccc23)cc1)C(=O)N1CCN(c2ccccc2)CC1)S(=O)(=O)c1cccc2cnccc12 (centres undefined)
- Potency [1]: 18.7 µM (active)
- Potency [2]: 14.8 µM (active)

SMILES: NCC1CCC(C(=O)O)CC1 (centres undefined)
- Potency [1]: 9.35 µM (active)
- Potency [2]: inactive

SMILES: CCOC(=O)c1c(CSc2ccccc2)n(C)c2cc(Br)c(O)c(CN(C)C)c12
- Potency [1]: 16.6 µM (active)
- Potency [2]: 20.9 µM (active)
- Potency [3]: 13.2 µM (active)
